# About 410 targets per protein were measured; listed, in parts, are those with the strongest signals and a random draw of the rest.
# B1: CRT-1 (Homo sapiens), P27797 (protein)
# chain: MLLSVPLLLGLLGLAVAEPAVYFKEQFLDGDGWTSRWIESKHKSDFGKFVLSSGKFYGDEEKDKGLQTSQDARFYALSASFEPFSNKGQTLVVQFTVKHEQNIDCGGGYVKLFPNSLDQTDMHGDSEYNIMFGPDICGPGTKKVHVIFNYKGKNVLINKDIRCKDDEFTHLYTLIVRPDNTYEVKIDNSQVESGSLEDDWDFLPPKKIKDPDASKPEDWDERAKIDDPTDSKPEDWDKPEHIPDPDAKKPEDWDEEMDGEWEPPVIQNPEYKGEWKPRQIDNPDYKGTWIHPEIDNPEYSPDPSIYAYDNFGVLGLDLWQVKSGTIFDNFLITNDEAYAEEFGNETWGVTKAAEKQMKDKQDEEQRLKEEEEDKKRKEEEEAEDKEDDEDKDEDEEDEEDKEEDEEEDVPGQAKDEL
# How the values were obtained:
# Assay in all cases: glycan array binding signal (z-score within array); higher = stronger binding
# Conditions in all cases: glycan notation: IUPAC condensed, linker removed
# [1] = target: Fuc(a1-2)Gal(b1-4)Fuc(a1-3)]GlcNAc(b1-2)Man(a1-3)[Fuc(a1-2)Gal(b1-4)[Fuc(a1-3)]GlcNAc(b1-2)Man(a1-6)]Man(b1-4)GlcNAc(b1-4)GlcNAc
# Method in brief: (§1)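 The binding signal is a Z-score computed within each array. Data were drawn from 3228 arrays in the Consortium for Functional Glycomics database, restricted to those with a known protein sequence. Scores were averaged over arrays of the same protein sequence at different concentrations or buffers, and over linkers, and negative values can be taken as non-binding.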
# [2] = target: Fuc(a1-2)Gal(b1-4)GlcNAc(b1-3)[Fuc(a1-3)[Gal(b1-4)]GlcNAc(b1-6)]Gal(b1-4)Glc
# Method in brief: as §1
# [3] = target: Fuc(a1-2)Gal(b1-4)[Fuc(a1-3)]GlcNAc(b1-2)Man(a1-3)[Fuc(a1-2)Gal(b1-4)[Fuc(a1-3)]GlcNAc(b1-2)Man(a1-6)]Man(b1-4)GlcNAc(b1-4)GlcNAc
# Method in brief: as §1
# [4] = target: Fuc(a1-2)Gal6S(b1-3)GlcNAc6S
# Method in brief: as §1
# [5] = target: Fuc(a1-2)[Gal(a1-3)]Gal(b1-3)GlcNAc(b1-3)GalNAc
# Method in brief: as §1
# [6] = target: Fuc(a1-2)[Gal(a1-3)]Gal(b1-4)[Fuc(a1-3)]Glc
# Method in brief: as §1
# [7] = target: Fuc(a1-2)[GalNAc(a1-3)]Gal(b1-4)GlcNAc
# Method in brief: as §1
# [8] = target: Fuc(a1-2)[GalNAc(a1-3)]Gal(b1-4)GlcNAc(b1-2)Man(a1-3)[Fuc(a1-2)[GalNAc(a1-3)]Gal(b1-4)GlcNAc(b1-2)Man(a1-6)]Man(b1-4)GlcNAc(b1-4)GlcNAc
# Method in brief: as §1
# [9] = target: Fuc(a1-3)GlcNAc
# Method in brief: as §1
# [10] = target: Fuc(a1-3)[Gal3S(b1-4)]GlcNAc
# Method in brief: as §1
# [11] = target: Fuc(a1-3)[Gal3S(b1-4)]GlcNAc6S
# Method in brief: as §1
# [12] = target: Gal(a1-3)Gal(b1-3)GlcNAc
# Method in brief: as §1
# [13] = target: Gal(a1-3)Gal(b1-3)[Fuc(a1-4)]GlcNAc(b1-2)Man(a1-3)[Gal(a1-3)Gal(b1-3)[Fuc(a1-4)]GlcNAc(b1-2)Man(a1-6)]Man(b1-4)GlcNAc(b1-4)GlcNAc
# Method in brief: as §1
# [14] = target: Gal(a1-3)Gal(b1-4)GlcNAc(b1-2)Man
# Method in brief: as §1
# [15] = target: Gal(a1-3)[Gal(a1-4)]Gal(b1-4)GlcNAc
# Method in brief: as §1
# [16] = target: Gal(a1-4)Gal(b1-4)GlcNAc(b1-2)Man(a1-3)[Gal(a1-4)Gal(b1-4)GlcNAc(b1-2)Man(a1-6)]Man(b1-4)GlcNAc(b1-4)GlcNAc
# Method in brief: as §1
# [17] = target: Gal(b1-3)GlcNAc
# Method in brief: as §1
# [18] = target: Gal(b1-3)GlcNAc(b1-2)Man(a1-3)[Gal(b1-3)GlcNAc(b1-2)Man(a1-6)]Man(b1-4)GlcNAc(b1-4)[Fuc(a1-6)]GlcNAc
# Method in brief: as §1
# [19] = target: Gal(b1-3)GlcNAc6S
# Method in brief: as §1
# [20] = target: Gal(b1-3)[Fuc(a1-4)]GlcNAc(b1-2)Man(a1-3)[Gal(b1-3)[Fuc(a1-4)]GlcNAc(b1-2)Man(a1-6)]Man(b1-4)GlcNAc(b1-4)GlcNAc
# Method in brief: as §1
# [21] = target: Gal(b1-4)Gal
# Method in brief: as §1
# [22] = target: Gal(b1-4)GlcNAc(b1-3)Gal(b1-3)GlcNAc
# Method in brief: as §1
# [23] = target: Gal(b1-4)GlcNAc(b1-3)Gal(b1-4)GlcNAc(b1-3)Gal(b1-4)GlcNAc(b1-3)Gal(b1-4)GlcNAc(b1-2)Man(a1-3)[Gal(b1-4)GlcNAc(b1-3)Gal(b1-4)GlcNAc(b1-3)Gal(b1-4)GlcNAc(b1-3)Gal(b1-4)GlcNAc(b1-2)Man(a1-6)]Man(b1-4)GlcNAc(b1-4)[Fuc(a1-6)]GlcNAc
# Method in brief: as §1
# [24] = target: Gal(b1-4)GlcNAc(b1-3)Gal(b1-4)GlcNAc(b1-3)Gal(b1-4)GlcNAc(b1-3)Gal(b1-4)GlcNAc(b1-3)Gal(b1-4)GlcNAc(b1-2)Man(a1-3)[Gal(b1-4)GlcNAc(b1-3)Gal(b1-4)GlcNAc(b1-3)Gal(b1-4)GlcNAc(b1-3)Gal(b1-4)GlcNAc(b1-3)Gal(b1-4)GlcNAc(b1-2)Man(a1-6)]Man(b1-4)GlcNAc(b1-4)GlcNAc
# Method in brief: as §1
# [25] = target: Gal(b1-4)GlcNAc(b1-3)[Gal(b1-4)GlcNAc(b1-6)]Gal(b1-4)GlcNAc
# Method in brief: as §1
# [26] = target: Gal(b1-4)GlcNAc(b1-3)[Gal(b1-4)GlcNAc(b1-6)]GalNAc
# Method in brief: as §1
# [27] = target: Gal3S(b1-3)GalNAc
# Method in brief: as §1
# [28] = target: Gal3S(b1-4)GlcNAc6S
# Method in brief: as §1
# [29] = target: Gal6S(b1-4)Glc
# Method in brief: as §1
# [30] = target: Gal6S(b1-4)GlcNAc
# Method in brief: as §1
# [31] = target: GalNAc(b1-3)Gal(a1-4)Gal(b1-4)GlcNAc(b1-3)Gal(b1-4)Glc
# Method in brief: as §1
# [32] = target: GalNAc(b1-3)GlcNAc
# Method in brief: as §1
# [33] = target: GalNAc(b1-6)GalNAc
# Method in brief: as §1
# [34] = target: Glc(a1-6)Glc(a1-6)Glc(a1-6)Glc
# Method in brief: as §1
# [35] = target: GlcNAc(a1-4)Gal(b1-4)GlcNAc(b1-3)Gal(b1-4)[Fuc(a1-3)]GlcNAc(b1-3)Gal(b1-4)[Fuc(a1-3)]GlcNAc
# Method in brief: as §1
# [36] = target: GlcNAc(a1-6)Gal(b1-4)GlcNAc
# Method in brief: as §1
# [37] = target: GlcNAc(b1-3)Gal(b1-4)GlcNAc(b1-2)[GlcNAc(b1-3)Gal(b1-4)GlcNAc(b1-6)]Man(a1-6)[GlcNAc(b1-3)Gal(b1-4)GlcNAc(b1-2)Man(a1-3)]Man(b1-4)GlcNAc(b1-4)GlcNAc
# Method in brief: as §1
# [38] = target: GlcNAc(b1-3)Gal(b1-4)GlcNAc(b1-3)Gal(b1-4)GlcNAc(b1-2)Man(a1-3)[GlcNAc(b1-3)Gal(b1-4)GlcNAc(b1-3)Gal(b1-4)GlcNAc(b1-2)Man(a1-6)]Man(b1-4)GlcNAc(b1-4)[Fuc(a1-6)]GlcNAc
# Method in brief: as §1
# [39] = target: GlcNAc(b1-3)Gal(b1-4)GlcNAc(b1-3)Gal(b1-4)GlcNAc(b1-3)Gal(b1-4)GlcNAc(b1-3)Gal(b1-4)GlcNAc(b1-2)Man(a1-3)[GlcNAc(b1-3)Gal(b1-4)GlcNAc(b1-3)Gal(b1-4)GlcNAc(b1-3)Gal(b1-4)GlcNAc(b1-3)Gal(b1-4)GlcNAc(b1-2)Man(a1-6)]Man(b1-4)GlcNAc(b1-4)GlcNAc
# Method in brief: as §1
# [40] = target: GlcNAc(b1-3)Man
# Method in brief: as §1
# [41] = target: Neu5Ac(a2-3)Gal(b1-3)GlcNAc(b1-2)[Neu5Ac(a2-3)Gal(b1-3)GlcNAc(b1-4)]Man(a1-6)[Neu5Ac(a2-3)Gal(b1-3)GlcNAc(b1-2)Man(a1-3)]Man(b1-4)GlcNAc(b1-4)GlcNAc
# Method in brief: as §1
# [42] = target: Neu5Ac(a2-3)Gal(b1-4)GlcNAc(b1-6)[Neu5Ac(a2-3)Gal(b1-3)]GalNAc
# Method in brief: as §1
# [43] = target: Neu5Ac(a2-3)Gal(b1-4)[Fuc(a1-3)]GlcNAc(b1-3)Gal(b1-4)GlcNAc
# Method in brief: as §1
# [44] = target: Neu5Ac(a2-3)[GalNAc(b1-4)]Gal(b1-4)GlcNAc(b1-3)GalNAc
# Method in brief: as §1
# [45] = target: Neu5Ac(a2-6)Gal(b1-4)GlcNAc(b1-2)Man(a1-3)[GlcNAc(b1-2)Man(b1-4)GlcNAc(b1-2)Man(a1-6)]Man(b1-4)GlcNAc(b1-4)GlcNAc
# Method in brief: as §1
# [46] = target: Neu5Ac(a2-6)Gal(b1-4)GlcNAc(b1-2)Man(a1-3)[Man(a1-6)]Man(b1-4)GlcNAc(b1-4)GlcNAc
# Method in brief: as §1
# [47] = target: Neu5Ac(a2-6)Gal(b1-4)GlcNAc(b1-2)Man(a1-3)[Neu5Ac(a2-6)Gal(b1-4)GlcNAc(b1-2)Man(a1-6)]Man(b1-4)GlcNAc(b1-4)GlcNAc
# Method in brief: as §1
# [48] = target: Neu5Ac(a2-6)Gal(b1-4)GlcNAc(b1-3)Gal(b1-4)GlcNAc(b1-3)Gal(b1-4)GlcNAc(b1-2)Man(a1-3)[Neu5Ac(a2-6)Gal(b1-4)GlcNAc(b1-3)Gal(b1-4)GlcNAc(b1-3)Gal(b1-4)GlcNAc(b1-2)Man(a1-6)]GalNAc
# Method in brief: as §1
# [49] = target: Neu5Ac(a2-6)Gal(b1-4)GlcNAc(b1-3)Gal(b1-4)GlcNAc(b1-3)GalNAc
# Method in brief: as §1
# [50] = target: Neu5Ac(a2-6)GalNAc
# Method in brief: as §1
# [51] = target: Neu5Ac(a2-8)Neu5Gc(a2-3)Gal(b1-4)GlcNAc
# Method in brief: as §1
# [52] = target: Neu5Gc(a2-3)Gal(b1-3)GlcNAc
# Method in brief: as §1
# [53] = target: Neu5Gc(a2-8)Neu5Gc(a2-3)Gal(b1-4)GlcNAc
# Method in brief: as §1
binder,measurement,setting,value
B1,glycan array binding signal (z-score),[1],1.49
same,glycan array binding signal (z-score),[2],0.038
same,glycan array binding signal (z-score),[3],2.15
same,glycan array binding signal (z-score),[4],0.305
same,glycan array binding signal (z-score),[5],-0.073
same,glycan array binding signal (z-score),[6],-0.424
same,glycan array binding signal (z-score),[7],-0.467
same,glycan array binding signal (z-score),[8],0.117
same,glycan array binding signal (z-score),[9],2.63
same,glycan array binding signal (z-score),[10],0.572
same,glycan array binding signal (z-score),[11],0.146
same,glycan array binding signal (z-score),[12],-0.43
same,glycan array binding signal (z-score),[13],0.078
same,glycan array binding signal (z-score),[14],-0.279
same,glycan array binding signal (z-score),[15],0.255
same,glycan array binding signal (z-score),[16],-0.021
same,glycan array binding signal (z-score),[17],-0.063
same,glycan array binding signal (z-score),[18],0.223
same,glycan array binding signal (z-score),[19],0.611
same,glycan array binding signal (z-score),[20],2.33
same,glycan array binding signal (z-score),[21],-0.253
same,glycan array binding signal (z-score),[22],-0.342
same,glycan array binding signal (z-score),[23],1.79
same,glycan array binding signal (z-score),[24],1.75
same,glycan array binding signal (z-score),[25],0.487
same,glycan array binding signal (z-score),[26],-0.095
same,glycan array binding signal (z-score),[27],-0.188
same,glycan array binding signal (z-score),[28],-0.498
same,glycan array binding signal (z-score),[29],-0.297
same,glycan array binding signal (z-score),[30],-0.673
same,glycan array binding signal (z-score),[31],0.488
same,glycan array binding signal (z-score),[32],0.853
same,glycan array binding signal (z-score),[33],0.544
same,glycan array binding signal (z-score),[34],0.137
same,glycan array binding signal (z-score),[35],1.95
same,glycan array binding signal (z-score),[36],-0.513
same,glycan array binding signal (z-score),[37],2.14
same,glycan array binding signal (z-score),[38],1.91
same,glycan array binding signal (z-score),[39],0.27
same,glycan array binding signal (z-score),[40],0.915
same,glycan array binding signal (z-score),[41],-0.396
same,glycan array binding signal (z-score),[42],-0.461
same,glycan array binding signal (z-score),[43],0.745
same,glycan array binding signal (z-score),[44],-0.233
same,glycan array binding signal (z-score),[45],12.5
same,glycan array binding signal (z-score),[46],0.357
same,glycan array binding signal (z-score),[47],2.53
same,glycan array binding signal (z-score),[48],1.9
same,glycan array binding signal (z-score),[49],-1.62
same,glycan array binding signal (z-score),[50],0.869
same,glycan array binding signal (z-score),[51],-0.349
same,glycan array binding signal (z-score),[52],-0.645
same,glycan array binding signal (z-score),[53],-0.33

# Reference: the supplement of paper PMC8728848
